Sampled rows, rich in hits. Any-hit rate of the full collection: about 3.9%.
Tb PFK block = blocks T. brucei phosphofructokinase; T. brucei PFK, ADP-Glo luminescence; 330,000 tested, 0.17% active; Potency, µM (series often up to 57.5 µM), for the others: at the highest dose activity, negative = inhibition, usual class: inhibitors; O15648; AID 485367;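 further: 0% = uninhibited 1x PFK enzyme wells and -100% = no-enzyme wells; nearly all actives have a fitted effect of over 60% in size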
Target sequence (O15648 whole entry, looked up): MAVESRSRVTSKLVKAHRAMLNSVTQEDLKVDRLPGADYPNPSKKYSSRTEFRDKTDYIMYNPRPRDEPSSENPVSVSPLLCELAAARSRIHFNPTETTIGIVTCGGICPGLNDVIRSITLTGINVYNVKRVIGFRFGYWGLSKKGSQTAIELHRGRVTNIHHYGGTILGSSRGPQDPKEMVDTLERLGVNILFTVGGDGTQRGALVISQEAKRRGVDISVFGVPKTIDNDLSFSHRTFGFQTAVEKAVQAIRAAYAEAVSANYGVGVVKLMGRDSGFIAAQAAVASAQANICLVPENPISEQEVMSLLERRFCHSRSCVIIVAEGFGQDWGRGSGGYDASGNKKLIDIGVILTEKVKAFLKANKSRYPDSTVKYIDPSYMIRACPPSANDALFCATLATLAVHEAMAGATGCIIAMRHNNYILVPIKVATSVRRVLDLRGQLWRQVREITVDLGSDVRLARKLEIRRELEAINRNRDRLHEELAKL
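PFK 1.25 nM, F6P 0.5 mM, ATP 0.1 mM, 0.1 M TEA pH 8.0, 5 mM MgCl2, 0.01% Tween20, 0.1% BSA; 45 min RT. ADP-Glo readout. qHTS titration up to 57 uM; curves fitted, compounds curve-classed.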
VDR inhibitor = blocks the human vitamin D receptor. P11473. VDR-SRC2-3 peptide fluorescence polarization, 2 h. Potency, µM, inactives show max response, negative = inhibition, usual class: inhibitors. 400,000 tested, 0.93% active; further: on the % scale 0 is the no-effect control and ±100 the full control effect
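The screen uses fluorescence polarization to detect compounds that interfere with recruitment of the SRC2-3 coactivator peptide to VDR; plates are read after 2 h at room temperature.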
BRCA1 expr up = activators of BRCA1 expression. AID 624202. Potency, µM (titrated, usually from 46.1 µM), for the others: at the top dose activation, actives largely listed as activators. 380,000 tested, 1.1% active. MCF7-BRCA1-FFLuc reporter, luminescence, 48 h; response scale: scaled: vehicle 0%, 10 µM genistein 100%; further: nearly all actives have a fitted effect of over 80% in size
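First, MCF7-BRCA1-FFLuc cells (2000/well) attach for 2 h; next, compounds are pin-added and incubated 48 h at 37 °C; finally, luciferase reagent is added and luminescence read after 15 min.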
PLK1 PBD block = inhibitors of human PLK1 polo-box domain binding; Plk1 PBD binding of FITC phosphopeptide, fluorescence polarization; Potency, µM, for inactives: max response, negative = inhibition, most hits filed as inhibitors; 360,000 tested, 2.8% active; AID 720504; further: series mostly up to about 57 µM; on the % scale 0 is the no-effect control and ±100 the full control effect; nearly all actives have a fitted effect of over 65% in size
An asterisk follows results filed as active; u = inconclusive; x = no result shown. The call rests on the fitted dose curve; in most records, active means well fitted curve in the direction sought with a large enough effect; inconclusive means small, poorly fitted or top-dose-only effect, or another doubt; inactive means no such curve, though single readings can be large; an effect the other way counts as inactive or inconclusive. Potency means the concentration at half of the fitted maximal effect.

SMILES | Tb PFK block | VDR inhibitor | BRCA1 expr up | PLK1 PBD block
CCN(C(=O)c1ccccc1F)c1nc(-c2ccc(OC)cc2)cs1 | 2% | -13% | 7.9µM* | 4%
Cc1ccc(NC2CCCN(C(=O)c3ccc(F)cc3)C2)cc1C (centres undefined) | 0% | u | 6% | 6.7µM*
CN(C(=O)c1cc(-c2ccccc2)on1)C1CCCCC1 | -9% | -10% | 1.6µM* | -11%
c1ccc(CSCc2cn3ccsc3n2)cc1 | -13% | -1% | 8.9µM* | -17%
CCOC(=O)c1cc(-c2ccccc2)nn1Cc1ccccc1 | x | -13% | u | x
Cc1ccc(-c2cc(C(=O)NCc3cccs3)no2)cc1 | 16% | -12% | 4.5µM* | -13%
COc1cn(CC(=O)Nc2ccc(C)cc2)c(CN2CCCCC2)cc1=O | x | 1% | x | x
C[n+]1ccc(/C=C/c2ccc(C=S)cc2)c2ccccc21 | x | x | -73% | x
Cc1ccccc1OCC(=O)Nc1nnc(SCc2cc(=O)n3cc(Cl)ccc3n2)s1 | x | 2% | x | x
Cc1cc(C)nc(N/N=C/c2sccc2C)n1 | 0% | u | 50% | 19µM*
Cc1nc(-c2ccccn2)nc(SCC(=O)N2CCOCC2)c1Cl | 7% | -8% | 5% | 24µM*
O=S1OCCN1c1ccccc1 (centres undefined) | 0% | 0% | 8% | 34µM*
c1ccc(-c2nn3c(Cn4nnc5ccccc54)nnc3s2)cc1 | -8% | -79% | 14% | 13µM*
CCOC(=O)Cn1c(=O)cc(C(F)(F)C(F)(F)F)c2c(C)nn(CC)c21 | x | 1% | x | x
CCOC(=O)c1cc(-c2ccccc2)sc1NC(=O)c1ccc(OC)c(OC)c1 | -17% | 79µM* | 0% | 4.7µM*
CC(=O)N/C(=C/c1ccccc1)c1ccncc1 | x | x | 104% | x
O=C(COc1ccccc1)N1CCc2ccccc21 | 7% | 17% | 100% | -6%
COc1ccc(-n2[nH]c3c(cnc4ccccc43)c2=O)cc1 | x | x | 14µM* | -17%
C1=C(c2ccc(-c3ccccc3)cc2)Nc2ncnn2C1c1ccco1 (centres undefined) | 0% | 1% | -21% | 4.7µM*
O=C(NCCCN1CCN(c2ccc(F)cc2)CC1)Nc1ccccc1Cl | x | -6% | 10% | x
Nc1ccc(-c2nc3ccccc3o2)cc1 | 18% | -3% | u | 7%
Cc1ccc(SCc2nc(-c3ccccn3)no2)cc1 | -1% | 7% | 5µM* | -11%
COc1ccc(OCc2cc(C(=O)N(C)Cc3cnccn3)no2)c(Cl)c1 | 2% | 13% | 8.9µM* | -3%
CNc1ccc(-c2ccccc2CO)cn1 | x | x | 2% | -1%
Cn1nc([N+](=O)[O-])c(C(C#N)c2ccccn2)c(Cl)c1=O (centres undefined) | 1% | -6% | -75% | 30µM*
SMILES | Tb PFK block | VDR inhibitor | BRCA1 expr up | PLK1 PBD block
N#Cc1ccc(-n2nccc2-c2cnc3n(c2=O)CCS3)cc1 | -1% | u | 20% | 27µM*
CCOC(=O)CN1C(=O)S/C(=C/c2ccc(OC)c([N+](=O)[O-])c2)C1=O | 2% | -3% | -1% | -8%
COc1ccccc1N1CCN(C(=O)CCn2nc(C)c(S(=O)(=O)N3CCCC3)c2C)CC1 | x | 17% | 0% | x
O=C1NC(=S)S/C1=C\c1ccc(SCc2ccco2)o1 | -27% | 45µM* | -6% | 3µM*
CCOc1ccc(OCCn2nnc3ccccc3c2=O)cc1 | -3% | -9% | 1µM* | 1%
CC1(C(=O)NS(=O)(=O)C2CC2)CCCN(C(=O)c2ccc(F)cc2Cl)C1 (centres undefined) | x | x | 0% | -7%
Fc1ccccc1-n1ncc2c1ncn1nc(-c3ccccc3Cl)nc21 | x | 3% | x | x
O=C(NC1CCCCC1)C(c1cccs1)N(C(=O)c1ccccn1)c1ccccc1 (centres undefined) | -3% | -1% | 0% | -23%
COc1ccc(N=C2C(=O)Nc3ccccc32)cc1 | 2% | 11% | 9% | -8%

Source: PubChem BioAssay
